Targets with a hit are over-represented here; the source holds about 7,900 in all. About 0.6% of all pairs of compound and target were hits.
Experiments:
Assay in all cases: log2 fold change, soluble protein after heating vs DMSO (PISA); higher = thermal stabilisation; K562 cells, 10 uM, 30 min; active = over 0.2 and 3.5 SD of the protein, either way, in both replicates (recomputed)
bafetinib = compound: Cc1ccc(NC(=O)c2ccc(CN3CC[C@H](N(C)C)C3)c(C(F)(F)F)c2)cc1Nc1nccc(-c2cncnc2)n1 [bafetinib]
Method in brief: (§1)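 Thermal stability values are relative to control samples and come from duplicates. They are expressed as log2 fold changes. For measurement, K562 cells (2×10^6 cells/mL) received 10 μM compound for 30 min, and aliquots were heated for 3 min over 48°C-58°C, pooled, and extracted at 4°C in PBS with 0.5% NP-40. Soluble protein, the supernatant after 21,000xg for 90 min, was quantified by TMTpro 16plex LC-MS/MS with equalised channel sums.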

nilotinib = compound: Cc1cn(-c2cc(NC(=O)c3ccc(C)c(Nc4nccc(-c5cccnc5)n4)c3)cc(C(F)(F)F)c2)cn1 [nilotinib]
Method in brief: as §1

[1] = compound: Cc1nc(Nc2n[nH]c3c2CN(C(=O)N[C@H](CN(C)C)c2ccccc2)C3(C)C)c2sccc2n1
Method in brief: as §1

dasatinib = compound: Cc1nc(Nc2ncc(C(=O)Nc3c(C)cccc3Cl)s2)cc(N2CCN(CCO)CC2)n1 [dasatinib]
Method in brief: as §1

[2] = compound: Cc1ncc(-c2ccnc(Nc3ccc(S(C)(=O)=O)cc3)n2)n1C(C)C
Method in brief: as §1

[3] = compound: Cn1cc(-c2ccc3c(c2)CCN3C(=O)Cc2cccc(C(F)(F)F)c2)c2c(N)ncnc21
Method in brief: as §1

[4] = compound: Cn1cc(-c2ccc3nnc(C(F)(F)c4ccc5ncccc5c4)n3n2)cn1
Method in brief: as §1

tipifarnib = compound: Cn1cncc1[C@@](N)(c1ccc(Cl)cc1)c1ccc2c(c1)c(-c1cccc(Cl)c1)cc(=O)n2C [tipifarnib]
Method in brief: as §1

mubritinib = compound: FC(F)(F)c1ccc(/C=C/c2nc(COc3ccc(CCCCn4ccnn4)cc3)co2)cc1 [mubritinib]
Method in brief: as §1

[5] = compound: NC(=O)Nc1cc(-c2cccc(F)c2)sc1C(=O)N[C@H]1CCCNC1
Method in brief: as §1

[6] = compound: NC1(c2ccc(-c3nc4ccn5c(=O)[nH]nc5c4cc3-c3ccccc3)cc2)CCC1
Method in brief: as §1

[7] = compound: NCC(=O)Nc1ccc(-n2nc(C(F)(F)F)cc2-c2ccc3c(ccc4ccccc43)c2)cc1
Method in brief: as §1

entinostat = compound: Nc1ccccc1NC(=O)c1ccc(CNC(=O)OCc2cccnc2)cc1 [entinostat]
Method in brief: as §1

citarinostat = compound: O=C(CCCCCCNC(=O)c1cnc(N(c2ccccc2)c2ccccc2Cl)nc1)NO [citarinostat]
Method in brief: as §1

silmitasertib = compound: O=C(O)c1ccc2c(c1)nc(Nc1cccc(Cl)c1)c1ccncc12 [silmitasertib]
Method in brief: as §1

[8] = compound: O=C1NC(=O)C(c2cnc3ccccn23)=C1c1cn2c3c(cc(F)cc13)CN(C(=O)N1CCCCC1)CC2
Method in brief: as §1

[9] = compound: c1cc(OCCN2CCCCC2)cc(-c2n[nH]c3ccc(-c4nnc[nH]4)cc23)c1
Method in brief: as §1

[10] = compound: Cc1cccc(CC(=O)N2CCc3c2ccc(-c2cn(C)c4ncnc(N)c24)c3F)n1
Method in brief: as §1

[11] = compound: NC(=O)c1cnc(N[C@@H]2CCCC[C@@H]2N)nc1Nc1cccc(-n2nccn2)c1
Method in brief: as §1

vorinostat = compound: O=C(CCCCCCC(=O)Nc1ccccc1)NO [vorinostat]
Method in brief: as §1

Measured: log2 fold change

DNAJC24 (UniProt Q6P3W2)
Chain of UniProt Q6P3W2 (Q6P3W2 whole entry, looked up): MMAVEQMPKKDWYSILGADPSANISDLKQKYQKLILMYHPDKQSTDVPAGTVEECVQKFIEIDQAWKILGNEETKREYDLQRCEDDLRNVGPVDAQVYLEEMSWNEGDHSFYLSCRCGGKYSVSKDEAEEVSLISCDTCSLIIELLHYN
inactive: bafetinib -0.079 | nilotinib 0.019 | [1] -0.054 | dasatinib 0.053 | [2] 0.016 | [3] -0.1 | [4] -0.201 | tipifarnib 0.084 | mubritinib 0.06 | [5] 0.023 | [6] 0.011 | [7] -0.129 | entinostat 0.055 | citarinostat 0.102 | silmitasertib 0.052 | [8] -0.059 | [9] -0.169

F5 (UniProt P12259)
inactive: bafetinib -0.076 | [10] -0.02 | nilotinib 0.021 | [1] 0.019 | dasatinib 0.05 | [2] 0.023 | [3] 0.072 | [4] 0.111 | tipifarnib 0.153 | mubritinib -0.089 | [5] -0.095 | [11] -0.08 | [6] 0.048 | [7] -0.024 | entinostat -0.045 | vorinostat -0.016 | citarinostat -0.019 | silmitasertib 0.127 | [8] 0.084 | [9] 0.002

EGR1 (UniProt P18146)
inactive: bafetinib -0.257 | [10] 0.141 | nilotinib -0.001 | [1] -0.352 | [2] -0.295 | [3] -0.24 | [4] -0.106 | tipifarnib 0.139 | mubritinib -0.121 | [5] -0.029 | [11] -0.346 | [6] 0.345 | [7] 0.066 | entinostat 0.091 | vorinostat -0.033 | silmitasertib 0.085 | [8] -0.109

DPYSL2 (UniProt Q16555)
inactive: bafetinib -0.114 | [10] 0.081 | nilotinib 0.046 | [1] -0.063 | dasatinib 0 | [2] 0.079 | [3] 0.042 | tipifarnib 0.015 | mubritinib -0.048 | [5] 0.053 | [11] 0.01 | [6] 0.014 | [7] -0.056 | entinostat -0.037 | vorinostat 0.276 | citarinostat -0.017 | silmitasertib -0.118 | [8] -0.224 | [9] -0.054

CYP24A1 (UniProt Q07973)
inactive: bafetinib 0.373 | [10] -0.049 | nilotinib 0.01 | [1] 0.167 | dasatinib 0.184 | [2] -0.105 | [4] -0.057 | tipifarnib 0.101 | mubritinib -0.074 | [11] 0.045 | [6] 0.43 | [7] 0.21 | vorinostat 0.067 | citarinostat -0.002 | silmitasertib 0.099 | [9] 0.109

DYNC1I2 isoform 5 (UniProt Q13409)
inactive: bafetinib -0.071 | [10] -0.018 | nilotinib 0.015 | [1] 0.002 | dasatinib -0.012 | [2] 0.011 | [3] 0.003 | [4] -0.008 | tipifarnib -0.038 | mubritinib 0.046 | [5] -0.021 | [11] -0.016 | [6] -0.023 | [7] 0.059 | entinostat -0.018 | vorinostat -0.044 | citarinostat 0.015 | silmitasertib 0.004 | [8] -0.012 | [9] 0.004

FAM207A (UniProt Q9NSI2)
inactive: bafetinib 0.002 | [10] 0.076 | nilotinib -0.071 | [1] -0.087 | dasatinib 0.006 | [2] -0.059 | [4] -0.127 | tipifarnib 0.003 | mubritinib -0.238 | [5] -0.005 | [11] 0.076 | [6] -0.165 | [7] -0.042 | entinostat 0.052 | vorinostat 0.015 | citarinostat 0.106 | silmitasertib 0.356 | [8] 0.099 | [9] -0.117

EIF2AK3 (UniProt Q9NZJ5)
Chain of UniProt Q9NZJ5 (Q9NZJ5 whole entry, looked up): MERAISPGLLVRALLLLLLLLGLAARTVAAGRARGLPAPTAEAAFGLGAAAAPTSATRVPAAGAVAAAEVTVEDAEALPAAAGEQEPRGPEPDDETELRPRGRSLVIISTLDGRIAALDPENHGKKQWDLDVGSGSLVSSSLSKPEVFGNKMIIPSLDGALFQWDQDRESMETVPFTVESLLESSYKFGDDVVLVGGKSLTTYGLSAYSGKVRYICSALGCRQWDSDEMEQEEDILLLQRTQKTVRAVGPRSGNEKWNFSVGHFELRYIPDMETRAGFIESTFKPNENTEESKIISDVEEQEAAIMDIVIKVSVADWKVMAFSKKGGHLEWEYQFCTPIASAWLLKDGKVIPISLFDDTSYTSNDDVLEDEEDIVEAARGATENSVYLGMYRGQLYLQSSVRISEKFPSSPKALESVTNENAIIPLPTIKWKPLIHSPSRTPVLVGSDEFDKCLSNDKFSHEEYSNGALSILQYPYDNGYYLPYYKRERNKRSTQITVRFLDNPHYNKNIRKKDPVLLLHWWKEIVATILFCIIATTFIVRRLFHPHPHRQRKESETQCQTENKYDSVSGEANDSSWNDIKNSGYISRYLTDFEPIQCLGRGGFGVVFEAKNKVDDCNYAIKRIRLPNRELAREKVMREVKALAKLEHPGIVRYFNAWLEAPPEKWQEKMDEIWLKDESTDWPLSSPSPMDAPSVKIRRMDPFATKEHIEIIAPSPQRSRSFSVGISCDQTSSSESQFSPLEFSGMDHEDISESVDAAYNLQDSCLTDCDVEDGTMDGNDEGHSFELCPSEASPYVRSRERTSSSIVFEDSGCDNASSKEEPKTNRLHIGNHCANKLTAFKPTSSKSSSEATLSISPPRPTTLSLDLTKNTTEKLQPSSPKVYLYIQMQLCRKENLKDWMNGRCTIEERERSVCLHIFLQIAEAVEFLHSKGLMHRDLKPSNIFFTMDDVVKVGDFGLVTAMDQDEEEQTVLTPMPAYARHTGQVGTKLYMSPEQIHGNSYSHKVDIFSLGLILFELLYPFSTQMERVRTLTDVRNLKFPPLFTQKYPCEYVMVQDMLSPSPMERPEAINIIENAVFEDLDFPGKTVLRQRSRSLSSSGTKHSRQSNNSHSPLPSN
inactive: bafetinib 0.082 | [10] 0.535 | nilotinib -0.201 | [1] -0.072 | dasatinib -0.017 | [2] -0.067 | tipifarnib -0.057 | mubritinib 0.019 | [11] 0.056 | [6] -0.211 | vorinostat -0.02 | citarinostat -0.039 | silmitasertib -0.085 | [8] 0.127 | [9] 0.097
active: [3] 0.845

ERCC6 (UniProt Q03468)
active: bafetinib -0.775
inactive: [10] -0.016 | nilotinib 0.041 | [1] -0.087 | dasatinib -0.043 | [2] -0.021 | [3] 0.129 | [4] -0.094 | tipifarnib 0.019 | mubritinib 0.059 | [5] -0.288 | [11] -0.022 | [6] -0.062 | [7] 0.034 | entinostat -0.191 | vorinostat -0.003 | citarinostat -0.213 | silmitasertib 0.079 | [8] 0.013 | [9] -0.236

DERPC (UniProt P0CG12)
inactive: bafetinib -0.06 | [10] -0.193 | nilotinib 0.044 | [1] -0.04 | dasatinib 0.227 | [2] -0.126 | [4] 0.245 | mubritinib 0.049 | [6] 0.008 | [7] -0.16 | vorinostat -0.042 | citarinostat -0.049 | silmitasertib -0.024 | [9] -0.045

DOCK8 (UniProt Q8NF50)
Chain of UniProt Q8NF50 (Q8NF50 whole entry, looked up): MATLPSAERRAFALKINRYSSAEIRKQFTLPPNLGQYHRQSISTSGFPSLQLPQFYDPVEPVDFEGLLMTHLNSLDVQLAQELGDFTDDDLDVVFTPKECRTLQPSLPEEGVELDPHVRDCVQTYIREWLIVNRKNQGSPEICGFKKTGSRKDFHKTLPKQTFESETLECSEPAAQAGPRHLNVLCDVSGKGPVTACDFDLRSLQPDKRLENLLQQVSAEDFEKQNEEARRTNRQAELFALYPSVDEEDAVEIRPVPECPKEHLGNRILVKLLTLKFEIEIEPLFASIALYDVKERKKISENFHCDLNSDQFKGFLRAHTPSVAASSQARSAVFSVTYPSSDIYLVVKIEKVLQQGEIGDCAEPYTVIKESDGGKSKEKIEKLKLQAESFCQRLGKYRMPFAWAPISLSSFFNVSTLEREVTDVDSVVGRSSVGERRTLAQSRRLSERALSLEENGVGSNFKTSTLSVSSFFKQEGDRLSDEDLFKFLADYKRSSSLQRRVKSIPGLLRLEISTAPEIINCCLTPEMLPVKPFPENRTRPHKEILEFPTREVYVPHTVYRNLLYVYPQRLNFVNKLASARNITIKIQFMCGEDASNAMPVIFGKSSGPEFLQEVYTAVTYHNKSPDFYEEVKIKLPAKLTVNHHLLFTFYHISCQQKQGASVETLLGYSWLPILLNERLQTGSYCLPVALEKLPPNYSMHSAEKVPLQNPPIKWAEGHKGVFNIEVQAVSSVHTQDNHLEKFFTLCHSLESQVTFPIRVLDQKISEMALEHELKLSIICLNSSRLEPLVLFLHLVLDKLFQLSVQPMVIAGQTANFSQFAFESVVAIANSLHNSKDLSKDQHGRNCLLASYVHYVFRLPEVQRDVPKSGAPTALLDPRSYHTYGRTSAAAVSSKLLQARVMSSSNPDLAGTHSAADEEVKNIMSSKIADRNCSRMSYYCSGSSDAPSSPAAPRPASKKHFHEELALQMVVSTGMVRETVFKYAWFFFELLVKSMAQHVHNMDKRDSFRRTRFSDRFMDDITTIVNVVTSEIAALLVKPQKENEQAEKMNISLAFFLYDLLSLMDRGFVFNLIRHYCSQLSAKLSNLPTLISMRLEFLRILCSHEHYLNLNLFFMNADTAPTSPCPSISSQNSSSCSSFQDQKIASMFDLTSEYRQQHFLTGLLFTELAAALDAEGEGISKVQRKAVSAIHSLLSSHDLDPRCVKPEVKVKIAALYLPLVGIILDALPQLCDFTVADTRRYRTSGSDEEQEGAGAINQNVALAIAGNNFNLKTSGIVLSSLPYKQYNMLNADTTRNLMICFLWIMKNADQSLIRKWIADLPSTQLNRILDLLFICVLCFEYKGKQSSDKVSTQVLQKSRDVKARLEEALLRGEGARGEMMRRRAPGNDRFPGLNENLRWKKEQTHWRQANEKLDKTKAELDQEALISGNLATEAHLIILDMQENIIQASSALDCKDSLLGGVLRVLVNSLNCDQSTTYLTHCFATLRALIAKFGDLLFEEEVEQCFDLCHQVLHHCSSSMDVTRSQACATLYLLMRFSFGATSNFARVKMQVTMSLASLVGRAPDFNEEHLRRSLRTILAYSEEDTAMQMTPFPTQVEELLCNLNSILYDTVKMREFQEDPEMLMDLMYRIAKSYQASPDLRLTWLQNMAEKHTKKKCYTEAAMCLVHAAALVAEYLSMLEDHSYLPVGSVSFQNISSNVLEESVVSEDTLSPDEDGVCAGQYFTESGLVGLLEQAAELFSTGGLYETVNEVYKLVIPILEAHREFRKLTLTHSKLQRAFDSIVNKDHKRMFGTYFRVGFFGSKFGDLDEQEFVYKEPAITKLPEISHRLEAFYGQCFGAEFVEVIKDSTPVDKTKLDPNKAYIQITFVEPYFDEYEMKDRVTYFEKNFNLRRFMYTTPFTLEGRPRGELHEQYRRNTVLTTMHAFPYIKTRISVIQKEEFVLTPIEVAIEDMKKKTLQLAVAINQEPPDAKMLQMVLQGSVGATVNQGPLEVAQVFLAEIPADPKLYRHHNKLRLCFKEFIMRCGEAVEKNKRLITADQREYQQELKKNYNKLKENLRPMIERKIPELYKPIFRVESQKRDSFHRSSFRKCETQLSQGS
inactive: bafetinib -0.076 | [10] -0.055 | nilotinib 0.069 | [1] -0.057 | dasatinib 0.052 | [2] -0.126 | [3] -0.14 | [4] -0.067 | mubritinib 0.021 | [5] -0.088 | [11] 0.073 | [6] 0.461 | [7] 0.036 | entinostat 0.079 | vorinostat 0.031 | citarinostat 0.064 | silmitasertib 0.254 | [8] -0.12 | [9] 0.07

DENND10 (UniProt Q8TCE6)
Chain of UniProt Q8TCE6 (Q8TCE6 whole entry, looked up): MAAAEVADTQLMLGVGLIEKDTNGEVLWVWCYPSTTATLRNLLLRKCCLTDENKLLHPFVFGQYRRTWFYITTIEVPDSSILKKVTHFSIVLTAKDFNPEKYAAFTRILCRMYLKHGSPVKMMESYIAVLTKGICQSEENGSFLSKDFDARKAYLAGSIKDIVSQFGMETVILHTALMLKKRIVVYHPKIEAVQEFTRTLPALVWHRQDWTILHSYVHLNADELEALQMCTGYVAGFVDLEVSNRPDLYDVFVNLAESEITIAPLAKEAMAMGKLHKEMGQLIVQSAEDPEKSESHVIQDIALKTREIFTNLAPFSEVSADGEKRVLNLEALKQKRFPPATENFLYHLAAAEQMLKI
inactive: bafetinib 0.033 | nilotinib -0.266 | [1] -0.032 | dasatinib -0.129 | [2] -0.353 | [3] -0.131 | [4] -0.064 | tipifarnib 0.034 | mubritinib 0.077 | [5] 0.018 | [11] 0 | [6] -0.089 | [7] -0.069 | entinostat -0.076 | citarinostat 0.07 | silmitasertib 0.037 | [8] 0.073 | [9] 0.054

DNAAF2 (UniProt Q9NVR5)
Chain of UniProt Q9NVR5 (Q9NVR5 whole entry, looked up): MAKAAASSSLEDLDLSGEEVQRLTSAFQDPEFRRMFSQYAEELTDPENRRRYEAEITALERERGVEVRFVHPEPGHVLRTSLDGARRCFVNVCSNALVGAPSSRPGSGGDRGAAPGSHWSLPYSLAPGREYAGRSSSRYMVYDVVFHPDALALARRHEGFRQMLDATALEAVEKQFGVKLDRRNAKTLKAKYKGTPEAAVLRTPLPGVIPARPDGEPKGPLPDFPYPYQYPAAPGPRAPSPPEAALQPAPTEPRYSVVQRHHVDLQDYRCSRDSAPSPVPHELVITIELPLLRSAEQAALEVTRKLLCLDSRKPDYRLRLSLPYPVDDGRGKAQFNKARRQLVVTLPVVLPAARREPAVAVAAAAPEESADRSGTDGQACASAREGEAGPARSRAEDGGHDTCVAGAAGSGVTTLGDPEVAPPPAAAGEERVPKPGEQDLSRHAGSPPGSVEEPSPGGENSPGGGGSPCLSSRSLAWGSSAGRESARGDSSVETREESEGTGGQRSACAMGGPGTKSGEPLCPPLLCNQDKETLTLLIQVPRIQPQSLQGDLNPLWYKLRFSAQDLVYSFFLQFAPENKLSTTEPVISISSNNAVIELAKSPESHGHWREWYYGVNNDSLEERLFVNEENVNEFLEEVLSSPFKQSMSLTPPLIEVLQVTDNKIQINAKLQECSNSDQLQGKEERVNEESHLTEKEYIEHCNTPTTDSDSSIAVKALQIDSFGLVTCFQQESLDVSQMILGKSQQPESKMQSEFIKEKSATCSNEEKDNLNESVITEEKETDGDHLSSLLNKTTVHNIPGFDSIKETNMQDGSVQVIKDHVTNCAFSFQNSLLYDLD
inactive: bafetinib -0.075 | [10] 0.057 | nilotinib 0.023 | [1] 0.002 | dasatinib -0.049 | [2] 0 | [3] -0.037 | [4] 0.036 | tipifarnib 0.004 | mubritinib 0.026 | [5] 0.039 | [11] 0.025 | [6] -0.042 | [7] -0.044 | entinostat -0.06 | vorinostat 0 | citarinostat -0.034 | silmitasertib 0.016 | [8] -0.003 | [9] -0.03

EDEM2 (UniProt Q9BV94)
inactive: bafetinib 0.094 | [10] 0 | nilotinib -0.096 | [1] 0.003 | dasatinib 0.114 | [2] -0.011 | [3] -0.046 | [4] 0 | tipifarnib 0.15 | mubritinib -0.117 | [5] 0.004 | [11] -0.108 | [6] -0.054 | [7] -0.039 | entinostat -0.003 | vorinostat 0.001 | silmitasertib 0.027 | [8] -0.029

ESS2 (UniProt Q96DF8)
Chain of UniProt Q96DF8 (Q96DF8 whole entry, looked up): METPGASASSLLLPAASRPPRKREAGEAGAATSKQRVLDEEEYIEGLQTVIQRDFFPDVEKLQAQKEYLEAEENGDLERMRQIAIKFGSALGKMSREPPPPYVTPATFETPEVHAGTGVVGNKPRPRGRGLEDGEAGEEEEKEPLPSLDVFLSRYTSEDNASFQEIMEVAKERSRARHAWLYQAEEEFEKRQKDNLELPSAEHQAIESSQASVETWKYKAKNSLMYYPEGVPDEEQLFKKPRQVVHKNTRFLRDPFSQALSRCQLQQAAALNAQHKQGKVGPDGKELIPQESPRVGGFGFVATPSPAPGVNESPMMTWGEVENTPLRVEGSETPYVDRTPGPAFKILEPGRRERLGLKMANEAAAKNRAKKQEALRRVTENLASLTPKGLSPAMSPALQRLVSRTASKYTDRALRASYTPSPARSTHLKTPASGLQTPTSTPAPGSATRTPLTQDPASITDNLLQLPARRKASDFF
inactive: bafetinib -0.186 | [10] -0.07 | nilotinib 0.013 | [1] -0.048 | dasatinib 0.011 | [2] 0.019 | [3] -0.061 | [4] -0.081 | tipifarnib 0.038 | mubritinib 0.008 | [5] 0.036 | [11] 0.048 | [6] -0.078 | [7] 0.069 | entinostat -0.027 | vorinostat -0.012 | citarinostat 0.014 | silmitasertib 0.04 | [8] 0.033 | [9] -0.017

EXOC5 (UniProt O00471)
inactive: bafetinib -0.016 | [10] 0.061 | nilotinib -0.109 | [1] -0.258 | dasatinib -0.1 | [2] -0.078 | [3] 0.022 | [4] 0.026 | tipifarnib -0.076 | mubritinib 0.039 | [5] 0.01 | [11] -0.101 | [6] -0.222 | [7] -0.063 | entinostat 0.069 | vorinostat 0.086 | citarinostat 0.027 | silmitasertib 0.042 | [8] -0.02 | [9] -0.153

DNM2 isoform 4 (UniProt P50570)
inactive: bafetinib 0.154 | [10] 0.062 | nilotinib -0.006 | [1] 0.047 | dasatinib -0.007 | [2] -0.047 | [3] 0.006 | [4] 0.005 | mubritinib 0.108 | [5] -0.033 | [6] -0.318 | entinostat 0.342 | vorinostat -0.068 | citarinostat -0.113 | silmitasertib 0.116 | [8] 0.19 | [9] 0.06

— the supplement of paper PMC10849652
